Screening data from PubChem BioAssay.
G9a inh – blocks human histone lysine methyltransferase G9a. Q96KQ7. G9a H3K9 monomethylation, AlphaScreen, 2 h. Potency, µM (doses to about 102 µM), for inactives: at the top dose activity, negative = inhibition, most hits filed as inhibitors. 350,000 tested, 8.8% active; further: potency means the concentration at half of the fitted maximal effect; on the % scale 0 is the no-effect control and ±100 the full control effect; nearly all actives have a fitted effect of over 75% in size
Target sequence (Q96KQ7 913-1193 limits assumed): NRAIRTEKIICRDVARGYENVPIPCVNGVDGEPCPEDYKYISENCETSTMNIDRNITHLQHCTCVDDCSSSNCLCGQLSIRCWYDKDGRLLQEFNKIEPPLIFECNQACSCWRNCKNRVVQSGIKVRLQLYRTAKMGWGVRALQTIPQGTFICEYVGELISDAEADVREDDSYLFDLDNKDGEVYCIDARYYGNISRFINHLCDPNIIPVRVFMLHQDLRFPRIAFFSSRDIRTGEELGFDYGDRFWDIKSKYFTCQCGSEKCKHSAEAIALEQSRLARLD
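Readings reflect AlphaScreen signal from monomethyl-H3K9 antibody detection. HMT at 20 nM; substrate b-H3K9 500 nM; cofactor SAM 20 uM; 2 h RT reaction; compounds tested as titrations in qHTS with 15 min preincubation.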
BAZ2B inh – inhibitors of human BAZ2B bromodomain; AlphaScreen BAZ2B-H3K14Ac peptide displacement; Potency, µM (titrated, usually from 114 µM), inactives show top-dose activity change, negative = inhibition, usual class: inhibitors; 360,000 tested, 4.4% active; AID 504333; further: potency means the concentration at half of the fitted maximal effect; on the % scale 0 is the no-effect control and ±100 the full control effect; nearly all actives have a fitted effect of over 60% in size
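AlphaScreen displacement: compounds (up to 110uM) incubated 30 min at room temperature with a preformed 50 nM BAZ2B/50 nM biotinylated H3K14Ac peptide complex in PBS pH 7.4 with Tween-20. Donor and acceptor beads at 10 ug/mL final added, 20 min light-protected before reading.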
JMJD2A Tudor inh – inhibitors of human JMJD2A Tudor domain. AlphaScreen JMJD2A-Tudor / H3K4me3 peptide binding. 390,000 tested, 4.4% active. O75164. Potency, µM (titrated, usually from 114 µM), inactives show at the top dose activity change, negative = inhibition, hits mostly inhibitors; further: potency means the concentration at half of the fitted maximal effect; on the % scale 0 is the no-effect control and ±100 the full control effect; nearly all actives have a fitted effect of over 50% in size
PLK1 PBD block – PLK1 (human) polo-box domain binding inhibition | P53350 | Plk1 PBD binding of FITC phosphopeptide, fluorescence polarization | Potency, µM, without a hit: max response, negative = inhibition, hits mostly inhibitors | 360,000 tested, 2.8% active; further: potency means the concentration at half of the fitted maximal effect; series mostly up to about 57 µM; on the % scale 0 is the no-effect control and ±100 the full control effect; nearly all actives have a fitted effect of over 65% in size
HP1b chromo inh – HP1-beta chromodomain-methylated histone interaction inhibition. AlphaScreen HP1-beta / biotin-H3K9me3 peptide binding. Potency, µM (doses to about 114 µM), without a hit: top-dose activity change, negative = inhibition, most hits filed as inhibitors. AID 540317. 390,000 tested, 0.56% active; further: potency means the concentration at half of the fitted maximal effect; nearly all actives have a fitted effect of over 70% in size
Target sequence (P83916 whole entry, looked up): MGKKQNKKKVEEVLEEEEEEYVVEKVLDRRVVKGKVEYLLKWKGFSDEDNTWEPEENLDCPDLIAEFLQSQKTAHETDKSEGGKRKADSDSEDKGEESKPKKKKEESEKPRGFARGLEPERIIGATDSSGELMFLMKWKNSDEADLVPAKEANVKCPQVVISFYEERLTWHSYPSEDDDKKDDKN
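HP1-beta protein (50 nM final) preincubated 30 min at room temperature with biotinylated H3(1-18)K9me3 peptide (50 nM) in PBS pH 7.4, 0.01% Tween-20, then compound added for 30 min. AlphaScreen streptavidin donor/nickel chelate acceptor beads (10 ug/mL final), 30 min dark, luminescence read.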
PI5P4K alpha inh – inhibitors of human PI5P4K alpha | PI5P4Kalpha enzyme, ADP-Glo luminescence, 60 min; active compounds read low | AID 652105 | 330,000 tested, 1.2% active | max response, % | P48426; active means max response of -50% or lower; inconclusive means between -30% and -50%; inactive means -30% or higher; further: value at the top dose of about 77 µM; on the % scale 0 is the no-effect control and ±100 the full control effect
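Luminescence from ADP-Glo served as readout of PI5P4Kalpha activity in a qHTS format. Reaction: enzyme, substrate, compound, ATP at 5 microM final, 60 min at RT.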
Numbers without * were called inactive; ? = inconclusive; nt = no result given; [ ] = another dose, or the depositor's remark. Shown are actives, neighbours in structure and some others; about 12% of the full set was active somewhere. Unless noted, the call rests on the fitted dose curve; in most records, active means well fitted curve in the direction sought with a large enough effect; inconclusive means small, poorly fitted or top-dose-only effect, or another doubt; inactive means no such curve, though single readings can be large; an effect the other way counts as inactive or inconclusive.

SMILES	G9a inh	BAZ2B inh	JMJD2A Tudor inh	PLK1 PBD block	HP1b chromo inh	PI5P4K alpha inh
COc1ccc(C(c2c(O)ccc3ccccc23)N2CCOCC2)c(OC)c1 (stereo not drawn)	32µM*	-10%	89µM*	?	-4%	-2
CCC(=O)c1ccc(OCC(=O)OCC(=O)Nc2c(C)n(C)n(-c3ccccc3)c2=O)cc1	-33%	2%	-9%	-5%	37%	3
Cc1ccc(S(=O)(=O)/N=C2/NC(=O)/C(=C/c3cc([N+](=O)[O-])ccc3O)S2)cc1	11µM*	-29%	-32%	4%	16%	268
CCCCN(C)Cc1cc(=O)oc2cc3c(cc12)CCCC3	112%	35%	40%	-4%	86%	16
Cc1cc(C)cc(N(CC(=O)NCc2ccccc2Cl)S(=O)(=O)c2c(C)noc2C)c1	5%[59 µM]	nt	-5%	nt	28%	nt
COc1ccccc1CNC(=O)CCC1N=C2c3ccccc3N=C(SCc3cccc(Cl)c3)N2C1=O (stereo not drawn)	0%[59 µM]	2%	-3%	nt	29%	nt
CCCc1ccc(S(=O)(=O)N2CCC(c3nnc(-c4cccc(C)c4)o3)CC2)cc1	8.9µM*	-2%	-16%	nt	27%	nt
CC(=O)Nc1ccc(NC(=O)C(C)OC(=O)CNS(=O)(=O)/C=C/c2ccc(C)cc2)cc1 (stereo not drawn)	-31%[59 µM]	-6%	-10%	-11%	13%	-7
COc1ccc(NC(=O)c2c(NC(=O)c3cccc(C)c3)sc3c2CCC3)cc1	-18%[59 µM]	3%	12%	nt	54%	nt
CCc1ccc(OCCCCN(C)Cc2ccccc2)cc1	nt	?	14µM*	-8%	?	9
O=C(COc1ccc(Cl)cc1Cl)Nc1ccc(C(=O)Nc2ccccc2C(=O)O)cc1	nt	50µM*	50µM*	?	?	-57*
Oc1ccc(C2C(c3ccccc3)=NN=C(c3ccc(Cl)cc3)N2O)c(O)c1 (stereo not drawn)	11µM*	-32%	-30%	-3%	1%	-25
CC(=O)Nc1ccc([C@H]2[C@H](C)CC[C@H]3C(=O)N4[C@@H](CC[C@@H](C)[C@@H]4c4ccc(NC(C)=O)cc4)C(=O)N32)cc1	?	56µM*	nt	nt	nt	nt
COc1ccc(S(=O)(=O)c2ccc(OC)cc2)cc1	-6%[59 µM]	8%	3%	-14%	27%	9
Cc1ccc(S(=O)(=O)ON2C(=O)c3ccccc3C2=O)c(C)c1	7.9µM*	13%	50µM*	7.5µM*	45µM*	-25
COc1ccc2[nH]c(C(=O)O)c(CCN3C(=O)c4ccc(C(=O)O)cc4C3=O)c2c1	?	-4%	-6%	2%	25%	-60*
O=C(CSc1ccccc1)N1CCCC(Nc2ccccc2)C1 (stereo not drawn)	-5%	-31%	16µM*	8.4µM*	-3%	-28
COc1ccc(C2C(C(=O)c3ccc(C)o3)=C(O)C(=O)N2Cc2ccco2)cc1OC (stereo not drawn)	nt	?	4%	2%	31%	4
CCOc1ccc(C(=O)NCC(c2ccco2)S(=O)(=O)c2cccs2)cc1 (stereo not drawn)	-3%[59 µM]	-8%	-12%	nt	15%	nt
CCOc1ccc2oc(=O)cc(CN3CCN(C(=O)c4cccc(F)c4)CC3)c2c1	-9%[59 µM]	-2%	-17%	nt	18%	nt
COc1ccc(C2c3c(n(C)c4ccccc34)C(=O)N2CC(=O)Nc2ccccc2F)cc1 (stereo not drawn)	?	?	-20%	nt	12%	nt
CCC(=O)N1c2ccc(S(=O)(=O)NC3CCCCC3)cc2CC1C (stereo not drawn)	22%[59 µM]	-15%	0%	-5%	24%	0
COc1cccc(CNCc2ccc(C(=O)O)cc2)c1OC	-35%	-32%	4%	-6%	12%	-3
CC1(C)CC(=O)C2=C(C1)NC1=C(C(=O)c3ccccc31)C2c1ccc(O)cc1 (stereo not drawn)	25µM*	40µM*	-29%[57.1 µM]	-20%	7%	0
CC1(N(O)C=C2C=CC(=O)C=C2)CCCCC1=O (stereo not drawn)	nt	7%	-7%[11.4 µM]	-9%	67%	2
SMILES	G9a inh	BAZ2B inh	JMJD2A Tudor inh	PLK1 PBD block	HP1b chromo inh	PI5P4K alpha inh
Cc1cccc(-c2nc3nc(C)cc(NCc4ccccc4Cl)n3n2)c1	0%[59 µM]	-9%	-23%	nt	1%[57 µM]	nt
O=C1c2ccccc2NC(c2ccccc2O)N1Cc1ccco1 (stereo not drawn)	nt	nt	-8%[57.1 µM]	nt	4%[57 µM]	nt
COc1ccc(C2=NNC(c3cc(Cl)cc4c3OCOC4)C2)c(O)c1 (stereo not drawn)	50µM*	-1%	nt	nt	nt	nt
NC(=O)[C@@H]1[C@@H]2C(=O)N(c3ccc(F)cc3)C(=O)[C@@H]2[C@H]2C=Cc3ccccc3N21	8.9µM*	-36%	-34%	?	?	-16
O=C(NNC(=O)c1ccccc1Br)c1ccc2nc[nH]c2c1	nt	50µM*	?	-19%	-7%	?
CC[C@]12c3[nH]c4cc(CCC(=O)N(C)C)ccc4c3CCN1C(=O)[C@@H](CC(=O)NCc1cccc(C(F)(F)F)c1)C[C@@H]2C(=O)N1CCN(C(=O)C2CC2)CC1	nt	nt	-17%	-5%	21%	11
Cc1ccccc1NC(=O)CN1C(=O)CSc2ccc(S(=O)(=O)N3CCCC3)cc21	4%	-25%	-12%	-15%	17%	-9
COc1ccc(Cn2nnnc2C(c2ccccn2)N2CCN(c3cc(Cl)ccc3C)CC2)cc1 (stereo not drawn)	22µM*	?	?	-4%	6%	nt
Cc1ccc(C(=O)NC(=S)NNC(=O)CCN2CCOCC2)cc1	8.9µM*	56µM*	-19%	-18%	52%	9
CCN1CCN(C(CNS(=O)(=O)c2ccc(Cl)cc2)c2cccnc2)CC1 (stereo not drawn)	79µM*	-3%	2%	3%	15%	-1
O=C(CSc1ccccn1)N1CCCC(Nc2ccccc2)C1 (stereo not drawn)	nt	1%	-32%	?	11%	7
CCCCC[C@@H]1C=C(C(=O)O)[C@H](c2ccc(Br)cc2)N1S(=O)(=O)c1ccc(C)cc1	nt	nt	-25%	?	10%	17
CCC1=NN2C(=N)/C(=C/c3ccc(OS(=O)(=O)c4ccc(C)cc4)c(OC)c3)C(=O)N=C2S1	-6%	-2%	-30%	15µM*	-17%	-16
COc1ccc(Cn2nnnc2CN(Cc2cc3cccc(C)c3[nH]c2=O)C2CCCC2)cc1	?	-11%	-24%	2%	19%	nt
COc1ccc(CC(=O)O/N=C(\N)Cc2cccc3ccccc23)cc1OC	-12%[59 µM]	10%	6%	8%	31%	-10
CCn1c(/C=N/Nc2ccc(C(=O)O)cc2)nc2ccccc21	4%	2%	-17%	-9%	14%	-2
Cc1nc2sccn2c(=O)c1S(=O)(=O)Nc1ccc(N2CCOCC2)c(Cl)c1	-5%[59 µM]	-7%	-12%	5%	29%	7
O=C(c1ccc(-c2cccc(C(F)(F)F)c2)o1)N1CCCC(C(F)(F)F)C1 (stereo not drawn)	?	-33%	22%	3%	23%	28
COCCNC(=O)C(=O)NCC1OCCN1S(=O)(=O)c1ccc(F)cc1 (stereo not drawn)	29%	-13%	-2%	-7%	16%	2
COc1cccc(/C=N/n2c(COc3ccccc3)n[nH]c2=S)c1	1.8µM*	?	79µM*	24µM*	?	-13
